This is an account of results in PubChem BioAssay.

For part of these data: Entries with a potency or affinity are not part of this list. The source made the active and inactive calls.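 Rule for the calls, unless noted: active = hit in primary screen, with calcium signal over 5 SD above buffer well mean in both duplicates; inactive = the rest.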

The test system of experiment [1] is TRPC4 beta (transient receptor potential cation channel C4), mouse. Kind of experiment: activators of mouse TRPC4 channel, confirmation, cell-based, Fluo4 calcium, HEK293 TRPC4beta/mu-opioid, duplicates, 10 µM (AID 2426;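 active = fluorescence ratio normalized to control raised more than 50% in primary screen plus both repeat runs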;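 for activation: percent rise of integrated ratio over buffer wells lacking compound which define 0%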). To be noted: Fluo4 calcium fluorescence, at 10 µM; active compounds read high.
Experiment [2] deals with transient receptor potential cation channel C4 beta (TRPC4), mouse. Description: activators of mouse TRPC4 channel, confirmation, cell-based, second round, Fluo4, HEK293 TRPC4beta/mu-opioid, 1 µM (AID 2461;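 active = primary screen active and over 50% activation in each of two duplicate runs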;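 for activation: 0% = wells without test compound as baseline of integrated fluorescence ratio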). As to conditions: Fluo4 calcium fluorescence, at 1 µM; active compounds read high.
In experiment [3] the test system is TRPC4 (transient receptor potential cation channel C4 beta), mouse. Kind of experiment: positive allosteric modulators of mouse TRPC4, confirmation, cell-based, second round, Fluo-4, HEK293 TRPC4beta/mu-opioid, 1 µM (AID 2554;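 active = primary screen hit whose fluorescence ratio, in both repeats, exceeds the weak agonist control mean by 3 SD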). As to conditions: DAMGO EC20, Fluo-4 calcium flux, at 1 µM; active compounds read high.
For experiment [4], the system named is TRPC4 beta (transient receptor potential cation channel C4), mouse. Kind of experiment: positive allosteric modulators of mouse TRPC4, confirmation, cell-based, Fluo-4, HEK293 TRPC4beta/mu-opioid (AID 2555;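 active = primary screen hit whose calcium fluorescence ratio, in both repeats, exceeds the weak agonist control mean by 3 SD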). To be noted: DAMGO EC20, Fluo-4 calcium flux, at 10 µM; active compounds read high. (A change in cytosolic calcium serves as a functional read-out for many receptors and channels.)

The target of experiment [5] is Short transient receptor potential channel 4 (Mus musculus) (UniProt Q9QUQ5). Description: inhibitors of mouse TRPC4 channel, confirmation, cell-based, Fluo4, HEK293 TRPC4beta/mu-opioid (AID 2636;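 active = calcium signal cut by more than 3 SD below the full-agonist control yet still positive, in both repeats and the earlier primary screen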). As to conditions: DAMGO, Fluo4 calcium flux, at 10 µM; active compounds read high.
Short transient receptor potential channel 4 (Mus musculus), sequence (Q9QUQ5 whole entry, looked up): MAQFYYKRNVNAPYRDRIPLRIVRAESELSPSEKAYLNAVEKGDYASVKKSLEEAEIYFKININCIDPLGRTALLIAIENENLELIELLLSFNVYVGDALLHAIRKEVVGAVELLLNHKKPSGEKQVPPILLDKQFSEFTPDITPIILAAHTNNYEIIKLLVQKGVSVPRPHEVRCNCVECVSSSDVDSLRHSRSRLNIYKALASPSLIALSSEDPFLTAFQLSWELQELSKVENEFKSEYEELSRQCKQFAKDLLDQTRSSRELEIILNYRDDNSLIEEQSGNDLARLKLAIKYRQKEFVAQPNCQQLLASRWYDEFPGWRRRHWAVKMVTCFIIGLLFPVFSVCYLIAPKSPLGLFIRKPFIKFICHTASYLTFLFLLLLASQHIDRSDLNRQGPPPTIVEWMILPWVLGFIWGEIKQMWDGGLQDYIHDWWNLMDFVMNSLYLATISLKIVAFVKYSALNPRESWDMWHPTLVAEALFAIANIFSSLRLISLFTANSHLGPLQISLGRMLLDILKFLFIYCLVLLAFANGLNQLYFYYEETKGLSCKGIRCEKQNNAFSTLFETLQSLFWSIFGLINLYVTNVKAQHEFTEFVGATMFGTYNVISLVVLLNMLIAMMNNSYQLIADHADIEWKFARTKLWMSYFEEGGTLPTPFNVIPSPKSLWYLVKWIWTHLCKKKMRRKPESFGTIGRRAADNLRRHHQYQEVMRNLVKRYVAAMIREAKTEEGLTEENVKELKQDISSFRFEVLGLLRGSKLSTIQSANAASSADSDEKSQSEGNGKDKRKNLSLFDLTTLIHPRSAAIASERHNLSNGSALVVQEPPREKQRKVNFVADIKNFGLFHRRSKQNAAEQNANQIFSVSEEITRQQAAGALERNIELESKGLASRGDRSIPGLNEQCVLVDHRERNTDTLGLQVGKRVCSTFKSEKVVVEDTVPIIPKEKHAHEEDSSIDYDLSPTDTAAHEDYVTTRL
Experiment [6] has the same target. Kind of experiment: inhibitors of mouse TRPC4 channel, confirmation, cell-based, second round, Fluo4, HEK293 TRPC4beta/mu-opioid, 1 µM (AID 2637;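 active = calcium signal ratio cut to more than 3 SD under the fully stimulated control mean yet still positive, in both repeats and the primary screen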). To be noted: Fluo4 calcium flux, DAMGO, at 1 µM; active compounds read high.
Experiment [7] has the same target. Kind of experiment: TRPC4 positive allosteric modulators, dose response, cell-based, HEK293 TRPC4/mu-opioid, Fluo-4 calcium, EC20 DAMGO (AID 434941;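 active = earlier screen potentiator hit that boosts the TRPC4 ion channel at some dose, with a dose response; inactive = no potentiation, no dose response, or not a prior hit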;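 note: calcium entry triggered by an EC20 dose of DAMGO at the co-expressed mu-opioid receptor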).
Experiment [8] shares this target. Description: mouse TRPC4 channel inhibitors, dose response, cell-based, HEK293 TRPC4/mu-opioid, Fluo-4 calcium (AID 434942;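 active = primary screen inhibitor hit that blocks the TRPC4 channel at some tested dose, yielding a dose curve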).
The target in experiment [9] is Short transient receptor potential channel 6 (Mus musculus) (UniProt Q61143). Kind of experiment: inhibition of mouse TRPC6 channel, confirmation, selectivity assay for TRPC4 inhibitor project, cell-based, HEK293, membrane potential dye, duplicate (AID 434948;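 active = active in primary screen and both duplicates, each dropping signal beyond three positive-control SD with fluorescence still positive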). To be noted: HEK293 TRPC6, membrane potential dye fluorescence, at 10 µM, stimulated with maximal-effect acetylcholine; active compounds read high.
Short transient receptor potential channel 6 (Mus musculus), sequence (Q61143 whole entry, looked up): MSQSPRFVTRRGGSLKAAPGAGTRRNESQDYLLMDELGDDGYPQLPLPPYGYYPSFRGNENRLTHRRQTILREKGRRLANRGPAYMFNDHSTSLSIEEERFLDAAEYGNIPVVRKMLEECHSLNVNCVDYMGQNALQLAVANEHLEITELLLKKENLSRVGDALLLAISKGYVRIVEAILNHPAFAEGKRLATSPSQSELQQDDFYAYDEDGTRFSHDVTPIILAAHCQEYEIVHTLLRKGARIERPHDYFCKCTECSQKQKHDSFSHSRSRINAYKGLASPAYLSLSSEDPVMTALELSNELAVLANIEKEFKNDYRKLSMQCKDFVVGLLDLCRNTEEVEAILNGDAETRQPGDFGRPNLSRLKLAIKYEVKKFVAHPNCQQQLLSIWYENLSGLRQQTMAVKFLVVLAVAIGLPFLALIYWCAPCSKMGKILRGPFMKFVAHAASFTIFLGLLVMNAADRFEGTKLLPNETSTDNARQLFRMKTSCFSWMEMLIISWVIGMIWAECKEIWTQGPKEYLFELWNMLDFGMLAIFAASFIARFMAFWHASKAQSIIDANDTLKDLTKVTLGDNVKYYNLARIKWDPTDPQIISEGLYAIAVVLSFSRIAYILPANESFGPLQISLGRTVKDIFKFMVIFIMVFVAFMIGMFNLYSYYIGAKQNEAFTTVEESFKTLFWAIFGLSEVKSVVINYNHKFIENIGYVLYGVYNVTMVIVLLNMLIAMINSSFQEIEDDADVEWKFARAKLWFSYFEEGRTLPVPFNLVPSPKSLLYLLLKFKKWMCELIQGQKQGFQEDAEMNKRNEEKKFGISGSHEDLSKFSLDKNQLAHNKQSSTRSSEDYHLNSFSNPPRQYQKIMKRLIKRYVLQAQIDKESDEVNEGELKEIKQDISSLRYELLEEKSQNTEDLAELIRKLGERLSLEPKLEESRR

Experiment [10] shares this target. Kind of experiment: activation of mouse TRPC6 channel, confirmation, selectivity assay for TRPC4 activator project, cell-based, HEK293, membrane potential dye, duplicate (AID 434950;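 active = membrane potential signal rise above negative control mean plus 3 SD in both duplicates, also active in the earlier TRPC4 screen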;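 for activation: 0% = buffer only wells and 100% = acetylcholine maximal-effect wells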). To be noted: HEK293 TRPC6, membrane potential fluorescence, at 10 µM; active compounds read high.
Experiment [11] has the same target. Description: TRPC6 potentiation by TRPC4 potentiator hits, confirmation, selectivity assay for TRPC4 potentiator project, HEK293 cells, membrane potential dye, duplicate (AID 434952;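 active = compound raising the membrane signal above positive-control mean plus 3 SD in both repeats, and a primary screen hit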). As to conditions: HEK293 TRPC6, membrane potential dye fluorescence, at 10 µM, maximal acetylcholine added after compound; active compounds read high.
Experiment [12] concerns the target Short transient receptor potential channel 4 (Mus musculus) (UniProt Q9QUQ5). Description: calcium flux activators in TRPC4/5HT1a cells, counter-screen for TRPC4 activator project, cell-based, second counter screen, HEK293 TRPC4/5HT1a, Fluo-4 (AID 434977;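 active = calcium signal rise above buffer-control mean plus 5 SD in both duplicates, and also a hit in the primary screen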;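 for activation: plate controls were assay buffer for no effect and maximal serotonin response for full effect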). To be noted: Fluo-4 calcium flux, at 10 µM; active compounds read high.
A short description of experiment [13]: calcium flux inhibitors in TRPC4/5HT1a cells, confirmation, counter-screen for TRPC4 inhibitor project, cell-based, second counter screen, HEK293 TRPC4/5HT1a, Fluo-4 (AID 434978;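 active = primary screen active whose calcium signal fell more than 3 SD beyond the full-serotonin control mean in both duplicate plates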;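 note: serotonin given first at submaximal then at maximal dose after compound preincubation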). As to conditions: Fluo-4 calcium flux, at 10 µM, serotonin added to trigger calcium flux; active compounds read high.
The test system of experiment [14] is TRPC4 (mouse), co-expressed with 5HT1a in HEK293. Description: calcium flux potentiators in TRPC4/5HT1a cells, confirmation, counter-screen for TRPC4 potentiator project, cell-based, second counter screen, HEK293 TRPC4/5HT1a, Fluo-4 (AID 434979;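 active = signal rise over 3 SD above mean of control wells given weak agonist, in both repeats and first screen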). As to conditions: Fluo-4 calcium flux, at 10 µM, serotonin added at its EC20 dose; active compounds read high.
Experiment [15] in a line: calcium flux activation in mu-opioid HEK293 cells, confirmation, counter-screen for TRPC4 activator project, cell-based, HEK293 mu-opioid receptor line (AID 449723).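 Note: counter screen cells carry the mu-opioid receptor alone and lack TRPC4.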 As to conditions: Fluo-4 calcium fluorescence, at 10 µM; active compounds read high.
A short description of experiment [16]: calcium flux enhancement in mu-opioid HEK293 cells, confirmation, counter-screen for TRPC4 allosteric potentiator project, cell-based, HEK293 mu-opioid receptor line (AID 449724;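 active = calcium signal rise more than 3 SD above the low-dose agonist control mean, in both duplicate plates and the primary screen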;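 note: HEK293 cells carrying mu-opioid receptor only with no TRPC4 channel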). To be noted: Fluo-4 calcium flux, at 10 µM, compound added before EC20 DAMGO stimulus; active compounds read high.

Take `CN(C)CCNC(=O)c1c(NC(=O)c2ccccc2)sc2c1CCCC2`: the activation in [1] is 161% (active). Moreover, the result in experiment [2], in experiment [3], in experiment [4], in experiment [5], in experiment [6] and in experiment [7] was inactive. In addition, the outcome in experiment [8], in experiment [9], in [10], in experiment [11], in [12] and in experiment [13] was inactive. The result in experiment [14], in experiment [15] and in [16] was inactive.

In the case of `COc1ccc(-c2nn(-c3ccccc3C)cc2CNC(C)c2cn(C)nc2C)cc1F` (stereo not given), the results for the activation in experiment [1], in [2] and in experiment [10] were 206% (active), 74% (active) and 31% (active), respectively. Also, the outcome in experiment [3], in experiment [4], in experiment [5], in experiment [6], in experiment [7] and in [8] was inactive. Moreover, the result in experiment [9], in experiment [11], in [12], in [13], in [14] and in [15] was inactive. The result in experiment [16] was inactive.

With `COc1ccc(C(CNC(=O)Cc2cccs2)N(C)C)cc1` (stereo not given), the activation in experiment [1] was 102% (active); in experiment [2], 103% (active); in experiment [10] it was 36.5% (active). For the same molecule, the result in experiment [3], in experiment [4], in experiment [5], in experiment [6], in experiment [7] and in [8] was inactive. The outcome in experiment [9], in experiment [11], in experiment [12], in [13], in [14] and in [15] was inactive. Also, the outcome in [16] was inactive.

Consider `CC(C)Cc1ccc(CN2CCCC(NC(=O)CCn3cnnn3)C2)cc1` (stereo not given), for which the results for the activation in experiment [1] and in [12] were 111% (active) and 27.9% (active), respectively. The result in [2], in [3], in experiment [4], in experiment [5], in [6] and in experiment [7] was inactive. Further, the result in experiment [8], in [9], in [10], in [11], in [13] and in [14] was inactive. Also, the outcome in experiment [15] and in experiment [16] was inactive.

Consider `COCCCn1c(N)c(-c2nc3ccccc3n2C)c2nc3ccccc3nc21`, for which the result in experiment [1], in experiment [2], in [3], in experiment [4], in [5] and in [6] was inactive. In addition, the result in experiment [7], in experiment [8], in experiment [9], in experiment [11], in [13] and in [14] was inactive. The outcome in [16] was inactive. Moreover, the activation is 137% (active) in experiment [10], 27.5% (active) in [12] and 16.7% (active) in [15].

In the case of `CN1C(CC(=O)Nc2ccc(Br)cc2)c2ccccc2CC1(C)C` (stereo not given), the activation in experiment [1] is 97% (active); in experiment [10], 28.5% (active); in experiment [12], 7.45% (active). Moreover, the outcome in experiment [2], in [3], in experiment [4], in experiment [5], in experiment [6] and in experiment [7] was inactive. Further, the result in [8], in experiment [9], in experiment [11], in experiment [13], in [14] and in experiment [15] was inactive. Besides, the outcome in [16] was inactive.

In the case of `CC1CC(C)CN(CCCNC(=O)Cn2cccc2C(=O)c2ccccc2)C1` (stereo not given), the activation in experiment [1] is 162% (active); in experiment [2] it was 98% (active); in experiment [10] it was 50.5% (active); in experiment [12], 62.1% (active). The outcome in [3], in [4], in experiment [5], in experiment [6], in experiment [7] and in experiment [8] was inactive. Further, the molecule was called inactive in experiment [9], in experiment [11], in experiment [13], in [14], in [15] and in experiment [16].

Regarding `Clc1ccc2nc(N3CCNCC3)nc(-c3ccccc3)c2c1`, the activation in experiment [1] was 74% (active); in experiment [12], 26.8% (active); in experiment [15], 12.1% (active). Besides, the result in experiment [2], in [3], in experiment [4], in experiment [5], in experiment [6] and in experiment [7] was inactive. The outcome in [8], in experiment [9], in [10], in [11], in [13] and in experiment [14] was inactive. Further, the result in [16] was inactive.

`COc1ccc2c(Cl)c(-c3nnc(SCC(=O)c4ccccc4)n3C)sc2c1`: the outcome in experiment [1], in experiment [2], in experiment [3], in [4], in [5] and in [6] was inactive. For the same molecule, the result in experiment [7], in experiment [8], in experiment [9], in [11], in experiment [12] and in experiment [13] was inactive. Also, the result in experiment [14], in experiment [15] and in experiment [16] was inactive. Further, the activation in experiment [10] was 35.5% (active).

As for `Cc1sc2ncnc(NCC(c3ccccc3)N(C)C)c2c1C` (stereo not given), the figures for the activation in [1], in experiment [2] and in experiment [12] were 245% (active), 120% (active) and 49% (active), respectively. Further, the result in experiment [3], in experiment [4], in experiment [5], in experiment [6], in experiment [7] and in experiment [8] was inactive. Further, the molecule was classed as inactive in experiment [9], in experiment [10], in experiment [11], in [13], in experiment [14] and in experiment [15]. The outcome in experiment [16] was inactive.

As for `CCCCN(CC)CCNC(=O)c1ccc2c(Cl)c3c(nc2c1)CCC3`, the activation in experiment [1] was 166% (active); in experiment [2], 142% (active); in [12], 92.3% (active). Further, the result in [3], in experiment [4], in experiment [5], in experiment [6], in [7] and in experiment [8] was inactive. Besides, the molecule was classed as inactive in experiment [9], in experiment [10], in experiment [11], in [13], in [14] and in [15]. The outcome in experiment [16] was inactive.

On to `CCN1CCCC1CNC(=O)c1cc2c(OC)cccc2[nH]1` (stereo not given), for which the results for the activation in experiment [1] and in experiment [10] were 136% (active) and 36.5% (active), respectively. The result in experiment [2], in experiment [3], in experiment [4], in experiment [5], in experiment [6] and in experiment [7] was inactive. Also, the result in [8], in [9], in [11], in [12], in [13] and in experiment [14] was inactive. Moreover, the outcome in experiment [15] and in experiment [16] was inactive.

With `COc1ccc(C(CNC(=O)C(Cc2ccccc2)NC(N)=O)N(C)C)cc1` (stereo not given), the activation in experiment [1] is 92% (active); in [2] it was 90% (active); in [10], 32% (active). For the same molecule, the result in experiment [3], in experiment [4], in experiment [5], in [6], in experiment [7] and in experiment [8] was inactive. The molecule was classed as inactive in experiment [9], in experiment [11], in experiment [12], in experiment [13], in [14] and in experiment [15]. In [16], the outcome was inactive.

With `Cc1csc2c(N3CCN(C(=O)Nc4ccc(OC(F)(F)F)cc4)CC3)ncnc12`, the activation in experiment [1] is 75% (active); in [12], 43.3% (active). Also, the outcome in [2], in experiment [3], in [4], in [5], in experiment [6] and in experiment [7] was inactive. Also, the outcome in experiment [8], in [9], in experiment [10], in experiment [11], in [13] and in [14] was inactive. Also, the outcome in [15] and in [16] was inactive.

As for `CN(C)C(CNC(=O)CCS(=O)(=O)c1ccccc1)c1ccccc1` (stereo not given), the activation in experiment [1] was 77% (active); in experiment [2], 75% (active). Also, the outcome in experiment [3], in experiment [4], in [5], in experiment [6], in experiment [7] and in experiment [8] was inactive. Further, the call in experiment [9], in experiment [10], in experiment [11], in [12], in [13] and in experiment [14] was inactive. The outcome in [15] and in experiment [16] was inactive.
